Measured values from PMC4666376, “Characterisation of aptamer–target interactions by branched selection and high-throughput sequencing of SELEX pools”.

molecular target: PAI-1 wild type, active (human, UniProt P05121 24-402); assay: branched SELEX with high-throughput sequencing; PAI-1 immobilised on polyclonal anti-PAI-1 antibody; HBS (10 mM HEPES pH 7.4, 140 mM NaCl), 2 mM MgCl2, 2 mM CaCl2, 0.1% BSA; RNA pool 100 nM; PAI-1 captured on antibody-coated wells; 45 min; binding temperature not stated (PAI-1 capture at room temperature); high values mean tight binding; conditions: protein: recombinant; tags: N-terminal His6; structured_RNA; 2'-F pyrimidines;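 note: Pool frequency after one selection round with this target divided by frequency before selection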
Sequence (P05121 24-402): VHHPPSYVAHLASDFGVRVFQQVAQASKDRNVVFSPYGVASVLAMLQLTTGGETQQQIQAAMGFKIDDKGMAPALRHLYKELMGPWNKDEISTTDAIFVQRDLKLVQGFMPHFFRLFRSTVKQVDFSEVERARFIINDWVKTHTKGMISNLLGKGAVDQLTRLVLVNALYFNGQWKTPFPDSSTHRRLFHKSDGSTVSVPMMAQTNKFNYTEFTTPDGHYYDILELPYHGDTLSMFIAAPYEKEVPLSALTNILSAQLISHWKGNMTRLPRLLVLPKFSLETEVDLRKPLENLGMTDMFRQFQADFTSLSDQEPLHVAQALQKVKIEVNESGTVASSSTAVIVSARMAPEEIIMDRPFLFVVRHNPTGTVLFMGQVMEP

**Q.** How did the binding signal turn out when “GGGGCCACCAACGACAUUGUAGACUUGUCAACGGUCGACUGUCGAUACAUGUGUUGAUAUAAAUAGUGCCCAUGGAUC” was run?
**A.** 0.56 enrichment factor

**Q.** With “GGGGCCACCAACGACAUUUGGACUGAAUCCAACCUUAUGCGUAAGCAUAGUUCGUUGAUAUAAAUAGUGCCCAUGGAUC” as the sequence, how does the binding signal read?
**A.** 2.2 enrichment factor

**Q.** For “GGGGCCACCAACGACAUUGACCCGGUCACUUAUGUGGCCGAUAUCGUAGAUGCGUUGAUAUAAAUAGUGCCCAUGGAUC”, which binding signal is on record?
**A.** 0.2 enrichment factor

**Q.** How did the binding signal turn out when “GGGGCCACCAACGACAUUACGUAGUUUGAGAUAGUUAACUCGAACGAUUAGUUGUUGAUAUAAAUAGUGCCCAUGGAUC” was run?
**A.** 1.57 enrichment factor

**Q.** Which binding signal does the source give for “GGGGCCACCAACGACAUUUAGGGUGCCGAUCAUGUCACGUAGGCAUCCGAUACGUUGAUAUAAAUAGUGCCCAUGGAUC” here?
**A.** 0.42 enrichment factor

**Q.** With “GGGGCCACCAACGACAUUGCCGUAGGUGCGGGAACACUUCACCGAUCGAUGUUGUUGAUAUAAAUAGUGCCCAUGGAUC” as the sequence, how does the binding signal read?
**A.** 2.29 enrichment factor

**Q.** How did the binding signal turn out when “GGGGCCACCAACGACAUUUACCGUCUGGGUAACCUUGUACGAUAGUACAGUUCGUUGAUAUAAAUAGUGCCCAUGGAUC” was run?
**A.** 1.31 enrichment factor

**Q.** With “GGGGCCACCAACGACAUUCAGCGAUGUAGUGCACAUUGCACGACCAUGAUGGAGUUGAUAUAAAUAGUGCCCAUGGAUC” as the sequence, how does the binding signal read?
**A.** 0.53 enrichment factor

**Q.** How did the binding signal turn out when “GGGGCCACCAACGACAUUGCAUCGUAGGCAUAUAGCUGACUGCAAUUUAGGACGUUGAUAUAAAUAGUGCCCAUGGAUC” was run?
**A.** 2 enrichment factor

**Q.** Which binding signal does the source give for “GGGGCCACCAACGACAUUAAGUUCGUCCCCGUAAGCUCUUACGGGGUCUAUGCGUUGAUAUAAAUAGUGCCCAUGGAUC” here?
**A.** 5.92 enrichment factor

**Q.** For “GGGGCCACCAACGACAUUAUACAGCCGAUCAUGUCACGUAGGCUGUGAUUAACGUUGAUAUAAAUAGUGCCCAUGGAUC”, which binding signal is on record?
**A.** 0.58 enrichment factor
